Test results published in PubChem BioAssay (NCATS).
Where “and” joins values, the source holds several entries; their conditions need not be identical. Equal entries are not always repeated. Results filed as inconclusive are left out. Some structures have more than one record in an assay (separate samples or runs), and their calls can disagree. Unmarked numbers belong to inactive results. Calls of active or inactive are those of the source. Calls come from the whole dose curve; as a rule, active = well fitted activation curve with a large enough effect; inconclusive = small, poorly fitted or top-dose-only effect; inactive = no such curve, though single readings can be large or run the other way.

biological target: Cellular tumor antigen p53 (Homo sapiens) (UniProt P04637); experiment: Primary qHTS for small molecule compounds that upregulate eGFP-tagged delta133p53alpha (in N-terminal) cells. (AID 2060322); conditions: NCI-H358 eGFP-delta133p53alpha fluorescence, 24 h; activation: hits give high values; note: nearly all actives have a fitted effect of over 75% in size;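 for activation: cells pre-induced with doxycycline then dosed without doxycycline; series mostly up to about 56 µM; 0% = DMSO vehicle and 100% = reference activator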
Sequence (P04637 whole entry, looked up): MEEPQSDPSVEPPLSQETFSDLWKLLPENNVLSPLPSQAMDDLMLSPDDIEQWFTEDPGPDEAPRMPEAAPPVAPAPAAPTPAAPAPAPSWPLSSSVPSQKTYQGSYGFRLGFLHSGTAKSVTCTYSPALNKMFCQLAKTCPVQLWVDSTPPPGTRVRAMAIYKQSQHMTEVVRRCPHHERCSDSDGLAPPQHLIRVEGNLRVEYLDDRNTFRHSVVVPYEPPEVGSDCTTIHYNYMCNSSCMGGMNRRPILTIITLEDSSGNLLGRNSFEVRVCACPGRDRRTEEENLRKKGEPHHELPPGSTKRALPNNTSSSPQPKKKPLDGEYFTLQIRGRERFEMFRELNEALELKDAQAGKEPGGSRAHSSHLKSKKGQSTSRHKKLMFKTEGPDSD
From the text: Assay Development and Screening Technology
National Center for Advancing Translational Sciences (NCATS),
National Institute of Health (NIH), Rockville, Maryland
Cellular senescence (CS) is one of the hallmarks of aging and age-related diseases. Senescent cells are characterized by an irreversible growth arrest, an increase in senescence-associated beta-galactosidase (SA-beta-gal) activity and p16INK4a expression, an activation of the DNA damage response pathways, and the emergence of a senescence-associated secretory phenotype (SASP).
Delta133p53alpha, a human/primate-specific p53 protein isoform, delays or inhibits the induction of CS and SASP in various types of human cells, including progeria-derived fibroblasts, primary normal astrocytes, and CD8+ T lymphocytes. Induction of delta133p53alpha with small molecule compounds may provide therapeutic opportunities for inhibition of senescence/SASP-associated pathologies in progeria syndromes, astrocyte-mediated neuroprotection in neurodegenerative diseases, and possibly prevention and treatment of a wider range of senescence- and aging-associated diseases.
Here we report the development and validation of a cell-based quantitative high throughput screening (qHTS) assay in 1,536-well format. This qHTS assay uses the NCI-H358 cell line with doxycycline-inducible expression of enhanced green fluorescent protein (eGFP)-tagged delta133p53alpha, which allows efficient and highly quantitative measurement of the protein levels.
PROTOCOL TABLE (as described by Inglese J, Shamu CE and Guy RK. 2007)
SEQUENCE No. (e.g., 1, 2, 3, etc.); […] (e.g., Cells, Incubation, Reagent, etc.); VALUE; DESCRIPTION.
1; Cells; 4uL; 800 doxycycline treated cells / well in doxycycline-free media, 1536-well black, clear-bottom low base Aurora microplates.
2; Compounds; 23 nL; Kalypsis pin tool (Wako) equipped with 1536-well pin heads, 5-azacytidine positive control.
3; Incubation; 24 hr; 37C, 5% CO2; 95% relative humidity.
4; Aspiration; 1x; BioTek EL406 washer dispenser (Agilent).
5; Fixing; 3.5% paraformaldehyde, BioTek EL406 washer dispenser (Agilent).
6; Washing; 1x PBS; BioTek EL406 washer dispenser (Agilent).
7; Nuclei staining; 1:1000 dilution of Hoechst 33342 (Thermofisher), BioTek EL406 washer dispenser (Agilent).
8; Incubation; 20 min; in the dark at room temperature.
9; Washing; 2x, 1x PBS (ThermoFisher), BioTek EL406 washer dispenser (Agilent).
10; Reagent; 10 uL; 1x PBS per well, sealed with clear adhesive tape.
NOTES (numbers refer to sequence numbers above).
1. NCI-H358 cells expressing eGFP-tagged delta133p53alpha were grown in T75 culture flasks and treated with doxycycline for 24h, at 10 ng/ml for eGFP-D133p53a cells (N-terminal cell) and 100 ng/ml for D133p53a-eGFP cells (C-terminal cells). Cells were trypsinized, counted using a Counted 3 Automated Cell Counter (Thermo Fisher), and diluted to a concentration of 200,000 cells/ml. A Multidrop Combi Reagent Dispenser (ThermoFisher) was used to dispense 800 cells/well in […] of doxycycline-free media, into 1536-well black/clear bottom low base plates (AuroraMicroplates).
2. After plating cells, 23 nl of compound library, DMSO vehicle control or positive control (5-azacytidine) were transferred by Pin Tool (Wako). The plate map layout was the same for each plate: (column 1) non-doxycycline treated cells + DMSO vehicle control; (column 2) doxycycline treated cells + DMSO vehicle control baseline; (column 3) doxycycline treated cells + positive control 57.5 uM final concentration 5-azacytidine; (column 4) doxycycline treated cells + serial dilution of 5-azacytidine, 16-point 1:2 titration spanning 1.8 nM to […] final concentration; (columns 5-48) doxycycline treated cells + titration of library compounds.
3. Cells were incubated at 37 °C, 5 % CO2, 95% RH with breathable metal lid for 24h.
4-10. […] After two washes, 10 ul of 1X PBS (Thermo Fisher) was dispensed to each well. Clear adhesive plate seals (VWR) were applied and plates stored at 4 °C.
11. […]
Potency is the fitted concentration of half-maximal effect.

SMILES	activation	Potency
CC(C)c1cc(C(=O)N2Cc3ccc(CN4CCN(C)CC4)cc3C2)c(O)cc1O	-13.4%	
CC[N+]1(C/C2=C/CCCCCC2)CCC(NC(=O)C2c3cc(Cl)ccc3Oc3ccc(Cl)cc32)CC1 (stereo not given)	28.6%	
C[C@@H]1CC=CC=CC=CC=C[C@@H](O[C@@H]2O[C@H](C)[C@@H](O)[C@H](N)[C@H]2O)C[C@@H]2O[C@](O)(C[C@@H](O)C[C@@H]3O[C@@H]3C=CC(=O)O1)C[C@H](O)[C@@H]2C(=O)O	-2.86%	
CCS(=O)(=O)c1ccc(OC)c(C(=O)OC)c1	19.8%	
CO[C@@H]1[C@@H](OC)[C@H](C)[C@@](O)(CC(=O)O)O[C@H]1[C@H](C)[C@H]1O[C@@]2(CC[C@@](C)([C@H]3CC[C@@](C)([C@@H]4O[C@@H]([C@H]5O[C@](C)(O)[C@H](C)C[C@@H]5C)C[C@@H]4OC4C[C@H](OC)[C@@H](OC)[C@H](C)O4)O3)O2)C[C@H](O)[C@H]1C (stereo not given in full)		8.71 µM (active)
CC1=C(C(=O)O)N2C(=O)[C@@H](NC(=O)C(N)c3ccccc3)[C@H]2SC1 (stereo not given in full)	15.6% and -22.6%	
CC(C)(O)c1ccn2c(-c3ccc(F)c(-c4ccc(F)cc4C#N)c3)cnc2c1F	-22.4%	
CC(=O)O[C@@H]1C[C@@]23C[C@@]24CC[C@H](OC2OC[C@@H](O)[C@H](O)[C@H]2O)C(C)(C)[C@@H]4CC[C@H]3[C@]2(C)CC3OC4(C[C@@H](C)C3[C@@]12C)OCC1(C)OC14 (stereo not given in full)	13.4%	
CC(C)(CO)Cc1cc(C(C)(C)C)c(O)c(C(C)(C)C)c1	-20%	
O=C1C(=O)c2ccccc2C(O)=C1C1CCC(c2ccc(Cl)cc2)CC1 (stereo not given)	-33.3%	
CCc1cncnc1N1CCN(Cc2nc3ccc(C(F)(F)F)cc3[nH]2)CC1	-18% and -36.7% and 26.8%	
C/C(=C\CO)CC/C=C(\C)C(=O)O[C@@H]1O[C@H](CO)[C@@H](O)[C@H](O)[C@H]1O	-19.6%	
O=C(O)Cc1cccc(-c2cc(CCCCCCc3ccc(O[C@H]4O[C@H](CO)[C@@H](O)[C@H](O)[C@@H]4O)c(-c4cccc(CC(=O)O)c4)c3)ccc2O[C@H]2O[C@H](CO)[C@@H](O)[C@H](O)[C@@H]2O)c1	4.33%	
COc1cc2nc(N3CCCN(C)CC3)nc(NC3CCN(Cc4ccccc4)CC3)c2cc1OC	-2.51%	30.6 µM (active)
NC(=O)c1cccc2[nH]c(-c3ccc(C4CCCN4)cc3F)nc12 (stereo not given)	0%	
OC1(c2ccc(Cl)cc2)CCN(Cc2c[nH]c3ccccc23)CC1	-4.41%	
NC(N)=Nc1nc(CSCC/C(N)=N/S(N)(=O)=O)cs1	-9.6% and 12.2%	
COc1ccc2cc(-c3nc(-c4ccc(S(C)=O)cc4)[nH]c3-c3ccncc3)ccc2c1 (stereo not given)	-7.86% and 8.04%	
CCCO[C@@H]1O[C@H](CO)[C@@H](O)[C@H](O)[C@H]1O[C@@H]1OC[C@@H](O)[C@H](O)[C@H]1O	-15.3%	
CC1=CC(=O)CC(C)(CO[C@@H]2O[C@H](CO)[C@@H](O)[C@H](O)[C@H]2O)C1(O)/C=C/C(C)=C/C(=O)O (stereo not given in full)	0.893%	

SMILES	activation	Potency
COc1cc(Nc2ncc3c(n2)-c2ccc(Cl)cc2C(c2c(F)cccc2OC)=NC3)ccc1C(=O)O	85.9%	
NCCCCCCCCCCN	28.3%	
CN1CC(=O)NC1=N	-5.08%	
C/C(=C\C=C\C(C)C1CCC2(C)C3CCC4C(C)(C)C(=O)CCC45CC35CCC12C)C(=O)O (stereo not given)	5.36%	
CC(C)(C)NCC(O)COc1ccc(NC(=O)NC2CCCCC2)cc1 (stereo not given)	5.08%	
N#CCc1ccc(O)cc1O[C@@H]1O[C@H](CO)[C@@H](O)[C@H](O)[C@H]1O	-11.6%	
O=C(Nc1ccn(Cc2ccc(O)cc2C(F)(F)F)n1)c1c(F)cccc1F	-13.4%	
CC(=O)SC1CC2=CC(=O)CC[C@]2(C)C2CC[C@@]3(C)C(CC[C@@]34CCC(=O)O4)C12 (stereo not given in full)	-47.2%	
CC(=O)OCC1=C[C@H](O)[C@@H]2C(C(=O)O)=CO[C@@H](O[C@@H]3O[C@H](CO)[C@@H](O)[C@H](O)[C@H]3O)[C@H]12	0.763%	
Cc1cncc2cccc(S(=O)(=O)N3CCCN(C(=O)CN)C[C@@H]3C)c12	-16.4% and -8.59%	
O=C(O)C(=O)Nc1cccc(C2=NN=N[N]2)c1	19.6%	
C=C1C(=O)O[C@H]2CC(=C)[C@H]3CC[C@@](C)(O)[C@@H]3CC12 (stereo not given in full)		15.1 µM (active)
C[C@@H](NCCc1ccc(O)cc1)[C@@H](O)c1ccc(O)cc1	-21.6%	
Cc1ccc(C(=O)C(C)CN2CCCCC2)cc1 (stereo not given)	-2.39%	
COc1cc(C/C(=C/NC(C)=O)N(CC(=O)Cc2ccccc2)C(C)=O)cc2c1OCO2	-26%	
C[C@@]1(C2CCCC2)Cc2cc(OCC(=O)O)c(Cl)c(Cl)c2C1=O	4.66%	
C=CC(C)(CC/C=C(\C)CC/C=C(\C)CC(O)/C=C(\C)C(=O)O)O[C@@H]1O[C@H](CO)[C@@H](O)[C@H](O)[C@H]1O[C@@H]1O[C@H](CO)[C@@H](O)[C@H](O)[C@H]1O (stereo not given in full)	-12.2%	
CC(=O)O[C@]1(C(C)=O)CC[C@H]2[C@@H]3C=C(Cl)C4=CC(=O)CC[C@]4(C)[C@H]3CC[C@@]21C	-6.69%	
NCCS(=O)O	-4.42%	
